Laboratory results taken from PubChem BioAssay (NCI).
The panel holds about 83,000 compounds, 20% with a hit somewhere; the sample as a whole holds those more often.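 How to read the values: 0–100, growth inhibition (40 = 60% inhibited); 0, no net growth; -100 to 0, cell death (-40 = 40% of starting cells died; -100 = all dead).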 Active and inactive are the calls of the source. How the source made its calls: active means growth percent below 10; inactive means the rest.

Columns and labels:
Assay in all cases: NCI-60 one-dose screen, 48 h (100 = growth as untreated, 0 = no growth, -100 = all killed)
SR leukemia = conditions: 10 µM unless noted
RPMI-8226 leukemia = conditions: 10 µM unless noted
OVCAR-8 ovarian = conditions: 10 µM unless noted
OVCAR-5 ovarian = conditions: 10 µM unless noted
OVCAR-4 ovarian = conditions: 10 µM unless noted
SK-OV-3 ovarian = conditions: 10 µM unless noted
IGROV1 ovarian = conditions: 10 µM unless noted
OVCAR-3 ovarian = conditions: 10 µM unless noted
HS 578T breast = conditions: 10 µM
NCI/ADR-RES ovarian = conditions: 10 µM unless noted
BT-549 breast = conditions: 10 µM unless noted
MDA-MB-435 melanoma = conditions: 10 µM unless noted
SW-620 colon = conditions: 10 µM unless noted
MCF7 breast = conditions: 10 µM unless noted
HCT-116 colon = conditions: 10 µM unless noted
HCC-2998 colon = conditions: 10 µM unless noted
KM12 colon = conditions: 10 µM unless noted
T-47D breast = conditions: 10 µM unless noted

Compound | growth (SR leukemia) | growth (RPMI-8226 leukemia) | growth (OVCAR-8 ovarian) | growth (OVCAR-5 ovarian) | growth (OVCAR-4 ovarian) | growth (SK-OV-3 ovarian) | growth (IGROV1 ovarian) | growth (OVCAR-3 ovarian) | growth (HS 578T breast) | growth (NCI/ADR-RES ovarian) | growth (BT-549 breast) | growth (MDA-MB-435 melanoma) | growth (SW-620 colon) | growth (MCF7 breast) | growth (HCT-116 colon) | growth (HCC-2998 colon) | growth (KM12 colon) | growth (T-47D breast)
Nc1n[nH]c2ccc([C@@H]3Nc4c(F)cc5[nH]ncc5c4[C@H]4C5CCC(C5)[C@@H]34)cc12 (stereo not given in full) | 42.8% (inactive) | 21.3% (inactive) | 22% (inactive) | 30.8% (inactive) | 29.4% (inactive) | 39.1% (inactive) | 20.9% (inactive) | -16.7% (active) | 20.9% (inactive) | 13.8% (inactive) | 27% (inactive) | -11.5% (active) | 21.8% (inactive) | 18.5% (inactive) | 7.44% (active) | 28.1% (inactive) | 10.4% (inactive) | 
C#CC[C@@H]1C[C@]2(C)[C@H]3CC=C4[C@H]5CC(C)(C)CC[C@]5(C(=O)NCCCCN)CC[C@@]4(C)[C@]3(C)CC[C@H]2C(C)(C)[C@H]1OC(C)=O | 0.939% (active) | -10.2% (active) | 3.77% (active) | 21.7% (inactive) | 50.1% (inactive) | 116% (inactive) | 32.8% (inactive) | 49.3% (inactive) | 94.3% (inactive) | 81.7% (inactive) | 97.8% (inactive) | -34.2% (active) | -23.9% (active) | 4.27% (active) | -31% (active) | 1.58% (active) | 6.43% (active) | 
CC(=O)O[C@H]1[C@H](CC#CC#CC[C@@H]2C[C@]3(C)[C@H]4CC=C5[C@H]6[C@@H](C)[C@H](C)CC[C@]6(C(=O)NCCCCCCCCN)CC[C@@]5(C)[C@]4(C)CC[C@H]3C(C)(C)[C@H]2OC(C)=O)C[C@]2(C)[C@H]3CC=C4[C@H]5[C@@H](C)[C@H](C)CC[C@]5(C(=O)NCCCCCCCCN)CC[C@@]4(C)[C@]3(C)CC[C@H]2C1(C)C | 123% (inactive) | 95.6% (inactive) | 108% (inactive) | 108% (inactive) | 114% (inactive) | 108% (inactive) | 99.1% (inactive) | 100% (inactive) | 110% (inactive) | 98.1% (inactive) | 112% (inactive) | 110% (inactive) | 97.8% (inactive) | 105% (inactive) | 97.7% (inactive) | 100% (inactive) | 89.2% (inactive) | 
Clc1ccc(-c2nc(Br)cn3ccnc23)cc1 | 92.2% (inactive) | 93.4% (inactive) | 86.8% (inactive) | 90.4% (inactive) | 112% (inactive) | 88.5% (inactive) | 74.3% (inactive) | 82.8% (inactive) | 91.3% (inactive) |  | 84.1% (inactive) | 111% (inactive) | 91.5% (inactive) | 64.1% (inactive) | 77.8% (inactive) | 104% (inactive) | 86.6% (inactive) | 54.4% (inactive)
CC(=O)c1nn(-c2ccccc2)/c(=N\N=C\c2coc3ccc(F)cc3c2=O)s1 | 96.2% (inactive) | 91.9% (inactive) | 107% (inactive) | 110% (inactive) | 108% (inactive) | 98.9% (inactive) | 87.2% (inactive) | 111% (inactive) | 95.1% (inactive) | 104% (inactive) | 105% (inactive) | 103% (inactive) | 98.7% (inactive) | 90.3% (inactive) | 96% (inactive) | 111% (inactive) | 101% (inactive) | 
Brc1cccc(-n2ncc3c(Nc4ccc(-c5nnc(-c6ccccc6)o5)cc4)ncnc32)c1 | 119% (inactive) | 117% (inactive) | 97.8% (inactive) | 104% (inactive) | 107% (inactive) | 110% (inactive) | 112% (inactive) | 99.6% (inactive) | 110% (inactive) | 98.6% (inactive) | 101% (inactive) | 106% (inactive) | 99.5% (inactive) | 99.5% (inactive) |  | 100% (inactive) | 102% (inactive) | 
COCCCNCC(=O)Nc1c(C)cccc1C | 100% (inactive) | 108% (inactive) | 107% (inactive) | 104% (inactive) | 111% (inactive) | 112% (inactive) | 140% (inactive) | 122% (inactive) | 124% (inactive) |  | 104% (inactive) | 112% (inactive) | 114% (inactive) | 114% (inactive) | 110% (inactive) | 122% (inactive) | 109% (inactive) | 103% (inactive)
COc1ccc(-n2nc(C(=O)NCC(=O)Nc3nc4cc(OC)ccc4s3)c3ccccc3c2=O)cc1 | 86.8% (inactive) | 39.1% (inactive) | -12.4% (active) | 44.6% (inactive) | -20.4% (active) | -18.5% (active) | -3.66% (active) | 3.53% (active) | -4.47% (active) |  | -23.4% (active) | 42.5% (inactive) | 47.6% (inactive) | -6.52% (active) | 2.56% (active) | 55.8% (inactive) | 18.2% (inactive) | 17% (inactive)
C#CC[C@@H]1C[C@]2(C)[C@H]3CC[C@@H]4[C@H]5C(C(=C)C)CC[C@]5(C(=O)NCCCCCCCCN)CC[C@@]4(C)[C@]3(C)CC[C@H]2C(C)(C)[C@H]1OC(C)=O (stereo not given in full) | -16% (active) | 0.0796% (active) | 91.3% (inactive) | 108% (inactive) | 45.9% (inactive) | 124% (inactive) | 85.7% (inactive) | 55.4% (inactive) | 109% (inactive) | 93.8% (inactive) | 97.5% (inactive) | 76.5% (inactive) | -2.59% (active) | -18.9% (active) | -88.5% (active) | 91.1% (inactive) | 61.9% (inactive) | 
COc1ccc(C2CC(c3cccc(Nc4ccnc5cc(Cl)ccc45)c3)=NN2c2ccc(Cl)cc2)cc1 (stereo not given) | 69.7% (inactive) | 42.6% (inactive) | 56.6% (inactive) | 84.4% (inactive) | 95.9% (inactive) | 94.7% (inactive) | 99.1% (inactive) | 74.2% (inactive) | 90.5% (inactive) |  | 56.7% (inactive) | 30.6% (inactive) | 30.7% (inactive) | 65% (inactive) | 66.3% (inactive) | 7.59% (active) | 22.2% (inactive) | 40.6% (inactive)
CCNC(=S)N(Cc1ccccc1)Cc1ccccc1 | 72% (inactive) | 110% (inactive) | 103% (inactive) | 91% (inactive) | 124% (inactive) | 105% (inactive) | 113% (inactive) | 123% (inactive) | 136% (inactive) | 106% (inactive) | 119% (inactive) | 105% (inactive) | 115% (inactive) | 107% (inactive) | 110% (inactive) | 98.3% (inactive) | 114% (inactive) | 
COc1ccc(-c2nc3ccc(Cc4ccc5nc(-c6ccc(OC)cc6)[nH]c5c4)cc3[nH]2)cc1 | 38.8% (inactive) | 18.5% (inactive) | 15.1% (inactive) | 91.2% (inactive) | 11.4% (inactive) | 97.3% (inactive) | -16.9% (active) | -21.9% (active) | 73.1% (inactive) |  | 84.5% (inactive) | 35.3% (inactive) | 31.2% (inactive) | -13.5% (active) | 39.4% (inactive) | 35.8% (inactive) | 49.1% (inactive) | 20.8% (inactive)
Cc1ccc(N2C3c4ccccc4N(S(=O)(=O)c4ccc(C)cc4)C2c2ccccc2N3S(=O)(=O)c2ccc(C)cc2)cc1 | 96% (inactive) | 93.1% (inactive) | 88.9% (inactive) | 105% (inactive) | 93.9% (inactive) | 106% (inactive) | 107% (inactive) | 107% (inactive) | 99.5% (inactive) |  | 115% (inactive) | 99.9% (inactive) | 96.6% (inactive) | 88.5% (inactive) | 121% (inactive) | 115% (inactive) | 95.4% (inactive) | 93.2% (inactive)
CCCN(CCC)CC(O)COc1ccccc1C(=O)Nc1ccccc1 (stereo not given) | 28.7% (inactive) | 71.4% (inactive) | 84.3% (inactive) | 115% (inactive) | 85% (inactive) | 67.4% (inactive) | 113% (inactive) | 50.3% (inactive) | 80.9% (inactive) |  | 87.1% (inactive) | -21.1% (active) | 36.9% (inactive) | 79.9% (inactive) | 50.6% (inactive) | 79.6% (inactive) | 48.3% (inactive) | 97.1% (inactive)
Cc1ccc(-c2cnc3sc4ccc(Cl)cc4n23)cc1 | 111% (inactive) | 98.6% (inactive) | 103% (inactive) | 106% (inactive) | 86.9% (inactive) | 75.7% (inactive) | 81% (inactive) | 101% (inactive) | 110% (inactive) | 94.6% (inactive) | 100% (inactive) | 105% (inactive) | 89.7% (inactive) | 81.5% (inactive) |  | 105% (inactive) | 96.5% (inactive) | 
C#CC[C@@H]1C[C@]2(C)[C@H]3CC[C@@H]4[C@H]5C(C(=C)C)CC[C@]5(C(=O)NCCCCN)CC[C@@]4(C)[C@]3(C)CC[C@H]2C(C)(C)[C@H]1OC(C)=O (stereo not given in full) | -7.19% (active) | -39.1% (active) | -47.5% (active) | -87.3% (active) | -61.8% (active) | 111% (inactive) | -59% (active) | -87.3% (active) | -26.2% (active) | -53.4% (active) | 41.2% (inactive) | -92.2% (active) | -66.8% (active) | -71.6% (active) | -85.7% (active) | -11.1% (active) | -66.8% (active) | 
